# Data taken from the supplement of paper PMC7411054.
# Counter-ions that a name gives are not always drawn.
# Assays:
# Assay in all cases: lowest phenotypically active concentration; higher = less potent
# Details in all cases: treatment time: 24 h
# A549-TUBA1B-RELA = tested on: A549-TUBA1B-RELA
# In short: (§1)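 Four wells per concentration (0.3, 1, 3 or 9 µM) were treated for 24 h in each of fifteen gene-edited reporter lines from A549, HepG2 and WPMY1 cells, then imaged live. After normalising live-cell features to solvent control wells, deviation was defined as ≥3 of 4 wells lying past the 95th percentile of control Euclidean distances. Reproducibility was defined as a median replicate Pearson correlation above the 95th percentile of non-replicates. Both had to hold for phenotypic activity.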
# A549-CANX-COX4 = tested on: A549-CANX-COX4
# In short: as §1
# A549-TP53BP1-CLTA = tested on: A549-TP53BP1-CLTA
# In short: as §1
# HepG2-CANX-COX4 = tested on: HepG2-CANX-COX4
# In short: as §1
# HepG2-TP53BP1-CLTA = tested on: HepG2-TP53BP1-CLTA
# In short: as §1
# HepG2-TUBA1B-RELA = tested on: HepG2-TUBA1B-RELA
# In short: as §1
# WPMY1-ACTB-RAB5A = tested on: WPMY1-ACTB-RAB5A
# In short: as §1
# WPMY1-CANX-COX4 = tested on: WPMY1-CANX-COX4
# In short: as §1
# WPMY1-TUBA1B-RELA = tested on: WPMY1-TUBA1B-RELA
# In short: as §1
# A549-ACTB-RAB5A = tested on: A549-ACTB-RAB5A
# In short: as §1
smiles,measurement,setting,value
COc1cc2c(cc1O)C[C@H]1c3c(cc(O)c(OC)c3-2)CCN1C [Boldine],lowest phenotypically active concentration,A549-TUBA1B-RELA,9 µM
C[C@]12CC[C@H](O)C[C@H]1CC[C@@H]1[C@@H]2CC[C@]2(C)[C@@H](C3=CC(=O)OC3)CC[C@]12O [Digitoxigenin],lowest phenotypically active concentration,A549-CANX-COX4,≤ 0.3 µM
same,lowest phenotypically active concentration,A549-TP53BP1-CLTA,≤ 0.3 µM
same,lowest phenotypically active concentration,HepG2-CANX-COX4,≤ 0.3 µM
same,lowest phenotypically active concentration,HepG2-TP53BP1-CLTA,1 µM
same,lowest phenotypically active concentration,HepG2-TUBA1B-RELA,≤ 0.3 µM
same,lowest phenotypically active concentration,WPMY1-ACTB-RAB5A,≤ 0.3 µM
same,lowest phenotypically active concentration,WPMY1-CANX-COX4,≤ 0.3 µM
same,lowest phenotypically active concentration,WPMY1-TUBA1B-RELA,≤ 0.3 µM
C[C@H](N)Cc1ccccc1 [dextroamphetamine],lowest phenotypically active concentration,A549-ACTB-RAB5A,3 µM
same,lowest phenotypically active concentration,A549-TUBA1B-RELA,3 µM
"Cc1c(C(=O)c2cccc3ccccc23)c2cccc3c2n1[C@H](CN1CCOCC1)CO3 [WIN 55,212-2 mesylate]",lowest phenotypically active concentration,WPMY1-ACTB-RAB5A,9 µM
same,lowest phenotypically active concentration,WPMY1-CANX-COX4,9 µM
C=C(C)[C@H]1Cc2c(ccc3c2O[C@@H]2COc4cc(OC)c(OC)cc4[C@@H]2C3=O)O1 [Rotenone],lowest phenotypically active concentration,A549-CANX-COX4,≤ 0.3 µM
same,lowest phenotypically active concentration,A549-TP53BP1-CLTA,≤ 0.3 µM
same,lowest phenotypically active concentration,HepG2-CANX-COX4,≤ 0.3 µM
same,lowest phenotypically active concentration,HepG2-TP53BP1-CLTA,≤ 0.3 µM
same,lowest phenotypically active concentration,HepG2-TUBA1B-RELA,≤ 0.3 µM
same,lowest phenotypically active concentration,WPMY1-ACTB-RAB5A,≤ 0.3 µM
same,lowest phenotypically active concentration,WPMY1-CANX-COX4,1 µM
same,lowest phenotypically active concentration,WPMY1-TUBA1B-RELA,1 µM
O=C1NC(=S)N(c2cccc(Br)c2)C(=O)/C1=C/c1ccco1,lowest phenotypically active concentration,A549-TUBA1B-RELA,9 µM
same,lowest phenotypically active concentration,HepG2-CANX-COX4,9 µM
same,lowest phenotypically active concentration,HepG2-TUBA1B-RELA,9 µM
same,lowest phenotypically active concentration,WPMY1-ACTB-RAB5A,3 µM
same,lowest phenotypically active concentration,WPMY1-CANX-COX4,9 µM
same,lowest phenotypically active concentration,WPMY1-TUBA1B-RELA,9 µM
CC(C)C[C@H]1C(=O)N2CCC[C@H]2[C@]2(O)O[C@](NC(=O)[C@@H]3C=C4c5cccc6[nH]c(Br)c(c56)C[C@H]4N(C)C3)(C(C)C)C(=O)N12 [bromocriptine],lowest phenotypically active concentration,A549-TP53BP1-CLTA,9 µM
same,lowest phenotypically active concentration,HepG2-CANX-COX4,9 µM
same,lowest phenotypically active concentration,HepG2-TP53BP1-CLTA,9 µM
same,lowest phenotypically active concentration,HepG2-TUBA1B-RELA,9 µM
C[C@@H]1C[C@@H]([C@H](O)CC2CC(=O)NC(=O)C2)C(=O)[C@@H](C)C1 [Cycloheximide],lowest phenotypically active concentration,A549-CANX-COX4,≤ 0.3 µM
same,lowest phenotypically active concentration,A549-TP53BP1-CLTA,≤ 0.3 µM
same,lowest phenotypically active concentration,HepG2-CANX-COX4,≤ 0.3 µM
same,lowest phenotypically active concentration,HepG2-TP53BP1-CLTA,3 µM
same,lowest phenotypically active concentration,HepG2-TUBA1B-RELA,≤ 0.3 µM
same,lowest phenotypically active concentration,WPMY1-ACTB-RAB5A,1 µM
same,lowest phenotypically active concentration,WPMY1-CANX-COX4,≤ 0.3 µM
same,lowest phenotypically active concentration,WPMY1-TUBA1B-RELA,≤ 0.3 µM
C[C@]12CC[C@H]3[C@@H](CCC4=CC(=O)CC[C@@]43C)[C@@H]1CC[C@@H]2O [testosterone],lowest phenotypically active concentration,HepG2-CANX-COX4,3 µM
C[C@H]1CCCC=C[C@@H]2C[C@H](O)C[C@H]2[C@H](O)C=CC(=O)O1 [brefeldin-a],lowest phenotypically active concentration,A549-CANX-COX4,≤ 0.3 µM
same,lowest phenotypically active concentration,A549-TP53BP1-CLTA,≤ 0.3 µM
same,lowest phenotypically active concentration,HepG2-CANX-COX4,≤ 0.3 µM
same,lowest phenotypically active concentration,HepG2-TP53BP1-CLTA,≤ 0.3 µM
same,lowest phenotypically active concentration,HepG2-TUBA1B-RELA,≤ 0.3 µM
same,lowest phenotypically active concentration,WPMY1-ACTB-RAB5A,≤ 0.3 µM
same,lowest phenotypically active concentration,WPMY1-CANX-COX4,≤ 0.3 µM
same,lowest phenotypically active concentration,WPMY1-TUBA1B-RELA,≤ 0.3 µM
CCN(CC)CCN1C(=O)CN=C(c2ccccc2F)c2cc(Cl)ccc21 [flurazepam],lowest phenotypically active concentration,HepG2-CANX-COX4,1 µM
C=C1C/C(=C\C)C(=O)O[C@@H]2CCN3CC=C(COC(=O)[C@]1(C)O)[C@H]23 [Seneciphylline],lowest phenotypically active concentration,HepG2-TP53BP1-CLTA,9 µM
C[C@H]1C(=O)O[C@@H]2CCN3CC=C(COC(=O)[C@](C)(O)[C@]1(C)O)[C@H]23 [Monocrotaline],lowest phenotypically active concentration,A549-TUBA1B-RELA,3 µM
O=C1C=C2C=C[C@@H]3C[C@@]2(O1)[C@H]1CCCCN31 [Securinine],lowest phenotypically active concentration,WPMY1-TUBA1B-RELA,9 µM
C[C@H]1CC[C@@H]2N(C1)C[C@H]1[C@@H]3C[C@H]4[C@@H](CC(=O)[C@H]5C[C@@H](O)CC[C@@]54C)[C@@H]3CC[C@H]1[C@]2(C)O [Imperialine],lowest phenotypically active concentration,WPMY1-ACTB-RAB5A,≤ 0.3 µM
same,lowest phenotypically active concentration,WPMY1-CANX-COX4,≤ 0.3 µM
C/C=C(/C)C(=O)O[C@H]1CC[C@@]2(C)[C@@H]3CC[C@H]4[C@]5(O)C[C@H](O)[C@@]6(O)[C@@H](CN7C[C@@H](C)CC[C@H]7[C@@]6(C)O)[C@]5(O)C[C@@]42O[C@]13O [Veratrine],lowest phenotypically active concentration,HepG2-TUBA1B-RELA,9 µM
N[C@@H]1C[C@H]1c1cc(F)cc(F)c1OCc1ccccc1,lowest phenotypically active concentration,WPMY1-ACTB-RAB5A,9 µM
